Source: PubChem BioAssay (Tox21)
Records with an inconclusive call do not appear. Active and inactive are the calls of the source. The call rests on the fitted dose curve; in most records, active means well fitted inhibition curve with a large enough effect in the repeat runs; inconclusive means weak or mixed curves; inactive means no such curve, though single readings can be large or run the other way.

target: Cytochrome P450 2C19 (Homo sapiens) (UniProt P33261); test: Cytochrome P450 Family 2 Subfamily C Member 19 (CYP2C19) small molecule antagonists: luciferase reporter qHTS assay (AID 1671197); settings: P450-Glo CYP2C19 enzyme, luciferin luminescence, 1 h; series mostly up to 115 µM; activity change, negative = inhibition: at the top concentration; further: nearly all actives have a fitted effect of over 65% in size
Sequence (P33261 whole entry, looked up): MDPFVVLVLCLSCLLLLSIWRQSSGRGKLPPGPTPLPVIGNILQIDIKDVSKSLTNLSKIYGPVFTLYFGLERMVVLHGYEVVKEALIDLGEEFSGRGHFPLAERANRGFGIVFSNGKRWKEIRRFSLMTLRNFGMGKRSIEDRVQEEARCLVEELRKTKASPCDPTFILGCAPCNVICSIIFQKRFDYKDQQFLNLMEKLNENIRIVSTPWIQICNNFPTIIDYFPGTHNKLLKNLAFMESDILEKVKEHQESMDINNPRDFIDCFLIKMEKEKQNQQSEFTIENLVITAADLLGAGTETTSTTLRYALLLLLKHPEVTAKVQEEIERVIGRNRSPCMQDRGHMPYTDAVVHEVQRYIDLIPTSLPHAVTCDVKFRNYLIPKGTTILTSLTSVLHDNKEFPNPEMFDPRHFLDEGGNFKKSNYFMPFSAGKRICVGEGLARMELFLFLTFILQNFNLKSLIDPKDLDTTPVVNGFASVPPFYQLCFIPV
Description: National Center for Advancing Translational Sciences [NCATS]
U.S. Environmental Protection Agency [EPA]
National Institutes of Environmental Health Sciences [NIEHS]
National Toxicology Program [NTP]
U.S. Food and Drug Administration [FDA]
Cytochrome P450 (CYP) enzymes are membrane-bound hemeproteins that play a key role in metabolism of drugs and xenobiotics. Evaluation of the effect of chemicals on CYP isozymes is useful to minimize the adverse drug reactions and toxicities in drug development process. Tox21 chemicals were tested for their effect on CYP enzyme activities by using P450-Glo (TM) screening systems (Promega Corporation, Madison, WI). These systems provide a luminescent method containing proluciferin substrates and are converted to luciferin products by CYP isozymes. The luciferin products formed are detected with a luciferin detection reagent, and the amount of light produced is proportional to CYP activity. P450-Glo (TM) CYP2C19 screening system (Catalog. No. V9880) was used to detect the compounds that interfere in CYP2C19 activity. The positive control compound used for CYP2C19 assay is ketoconazole (Sigma-Aldrich, St. Louis, MO).
Tox21 Assay Protocol Summary:
Two ul of enzyme-substrate mix was dispensed into medium binding white/solid 1536-well plates (Greiner Bio-One North America Inc., Monroe, NC) using a BioRaptr Flying Reagent Dispenser (FRD, Beckman Coulter, Brea, CA). Compounds dissolved in DMSO and positive control (ketoconazole) were transferred to the assay plates at 23 nl using a Pintool station (Wako, San Diego, CA). The assay plates were incubated at room temperature for 10 min. Then 2 ul of NADPH regeneration solution was added to each well of the assay plates using an FRD and incubated at 37C for 1 h. The reaction was stopped by adding 4 ul of detection reagent using an FRD and after 20 min incubation at room temperature the luminescence signal was measured using a ViewLux plate reader (Perkin Elmer, Shelton, CT). Data were expressed as relative luminescence units.
On the % scale 0 is the no-effect control and ±100 the full control effect; potency means the concentration at half of the fitted maximal effect.

SMILES	Potency	activity change, negative = inhibition
O=[N+]([O-])c1ccc(Oc2ccc([N+](=O)[O-])cc2)cc1	1.82 µM (active)	
CC(C)c1ccc2oc3nc(N)c(C(=O)O)cc3c(=O)c2c1	15.5 µM (active)	
CCCCCC[C@@H](CCC)C(=O)O		-0.349% [at 52.9 µM] (inactive)
CC(=O)CCc1ccc(O)cc1	20 µM (active)	
NCC[C@H](O)C(=O)N[C@@H]1C[C@H](N)[C@@H](O[C@H]2O[C@H](CN)[C@@H](O)[C@H](O)[C@H]2O)[C@H](O)[C@H]1O[C@H]1O[C@H](CO)[C@@H](O)[C@H](N)[C@H]1O		3.5% [at 0.435 µM] (inactive)
CCCCCCCCCCC1CO1 (stereo not given)		-2.32% (inactive)
OCc1ccccn1		7.31% [at 52.9 µM] (inactive)
CSc1nc(NC2CC2)nc(NC(C)(C)C)n1	20 µM (active)	
CSc1ccc(C=O)cc1		-3.17% (inactive)
CC(C)(O)c1ccccc1	68.1 µM (active)	
CCCCCCC(CCCCCCCCCCC(=O)OCC(COC(C)=O)OC(C)=O)OC(C)=O (stereo not given)		-20.6% [at 52.9 µM] (inactive)
NC(=O)CCCCC1CCSS1 (stereo not given)		-1.31% [at 52.9 µM] (inactive)
OCCCCCCO	12.8 µM (active)	
NC(=O)c1ncn([C@@H]2O[C@H](CO)[C@@H](O)[C@H]2O)c1O		19.9% [at 52.9 µM] (inactive)
CN(C)CCOC(c1ccc(Cl)cc1)c1ccccn1 (stereo not given)		-0.0564% [at 52.9 µM] (inactive)
COc1ccc(NC(C)=O)cc1		-20.1% (inactive)
c1cc(CN2CCCCC2)cc(OCCCNc2nc3ccccc3s2)c1		-24.2% [at 52.9 µM] (inactive)
C[C@H]1O[C@@H](n2cc(F)c(=O)[nH]c2=O)[C@H](O)[C@@H]1O		-7.4% [at 52.9 µM] (inactive)
NC(N)=NS(=O)(=O)c1ccc(N)cc1		49.6% [at 52.9 µM] (inactive)
Cc1ccccc1Br	79.1 µM (active)	

SMILES	Potency	activity change, negative = inhibition
CC(=O)c1ccc(C)cc1		-5.42% (inactive)
O=C1CC2(CCCC2)CC(=O)N1		-12.1% [at 52.9 µM] (inactive)
c1ccc(CCCc2ccccn2)cc1	5.64 µM (active)	
OCC(O)[C@@H](O)[C@H](O)[C@H](O)CO[C@H]1O[C@H](CO)[C@@H](O)[C@H](O)[C@H]1O (stereo not given in full)	19.9 µM (active)	
O=c1[nH]c2ccccc2c(=O)n1CCCl		9.11% [at 52.9 µM] (inactive)
C#CC(C)(O)CC(C)C (stereo not given)		1.49% (inactive)
C[N+](C)(C)CC[N+]1(C)Cc2c(Cl)c(Cl)c(Cl)c(Cl)c2C1		14.8% [at 52.9 µM] (inactive)
C=CCSCC1Nc2cc(Cl)c(S(N)(=O)=O)cc2S(=O)(=O)N1 (stereo not given)		3.84% [at 52.9 µM] (inactive)
COc1ccc2cc(C=O)ccc2c1	15.5 µM (active)	
CCCCCOC(=O)Nc1nc(=O)n([C@@H]2O[C@H](C)[C@@H](O)[C@H]2O)cc1F		-1.19% [at 52.9 µM] (inactive)
COc1cc(O)cc(O)c1	30.9 µM (active)	
CCCCCCCCCCCl		-17.9% (inactive)
COc1cc(CCC(C)=O)ccc1O		-18.5% (inactive)
N#CCN(CC#N)CCN(CC#N)CC#N		3.15% (inactive)
C=C(C)C(=O)OCCC(C)OC(=O)C(=C)C (stereo not given)		-4.95% (inactive)
CCC(=O)Nc1cccc(N)c1		-29.7% (inactive)
CC(C)(C)C(=O)/C=C/c1ccc(Cl)cc1	7.96 µM (active)	
Nc1ccc2cc(S(=O)(=O)O)ccc2c1	39.9 µM (active)	
Cc1c(C)n(CCN(C)C)c2ccc(C(=O)OCCN(C)C)cc12		-8.64% [at 52.9 µM] (inactive)
Cc1c(F)cc2c(=O)c(C(=O)O)cn3c2c1CCC3C (stereo not given)		17.2% [at 52.9 µM] (inactive)
